Drawing on PubChem BioAssay (NCI), this text covers growth for eight compounds.

Some test systems named below: NCI-H23 lung; NCI-H226 lung; NCI-H322M lung; HOP-62 NSCLC; NCI-H460 lung; HOP-92 NSCLC; NCI-H522 lung; A549/ATCC NSCLC; 786-0 renal; COLO 205 colon; DU-145 prostate; K-562 leukemia; MALME-3M melanoma; MDA-MB-231 breast; RXF 393 renal; SF-268 CNS; SF-295 CNS; SF-539 CNS; UACC-257 melanoma; M14 melanoma.
What all share (assay): NCI-60 one-dose screen, 48 h (100 = growth as untreated, 0 = no growth, -100 = all killed)
Conditions in all cases: 10 µM unless noted

About 83,000 compounds went through this panel and 20% of them were active in at least one assay; those are over-represented in the sample as a whole.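 The test compound was applied at a single concentration to cells in 96-well plates for 48 hours, and percent growth was recorded.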 A number with no mark means an inactive call. The source made the active and inactive calls. The calls were made as follows: active = growth percent below 10; inactive = the rest.

For the compound `COc1ccc(Cc2nc(C#N)c(N3CCN(c4ccc(F)cc4)CC3)o2)cc1`, the growth in the test with NCI-H23 lung is 86.3%; in the test on NCI-H226 lung, 74.1%; in the test with NCI-H322M lung it was 99.5%; in the test with HOP-62 NSCLC, 95.8%; in the test on NCI-H460 lung, 104%; in the test with HOP-92 NSCLC, 88.2%. In addition, the growth is 73.6% in the test with NCI-H522 lung; 92.1% in the test on A549/ATCC NSCLC; 91.1% with 786-0 renal; 103% in the test on COLO 205 colon; 100% with DU-145 prostate; 75.3% in the test on K-562 leukemia. Besides, the growth in the test with MALME-3M melanoma was 104%; with MDA-MB-231 breast, 98.4%; with RXF 393 renal, 76%; with SF-268 CNS, 90.5%; in the test with SF-295 CNS it was 95.5%; in the test with SF-539 CNS, 98.2%. Besides, the growth is 112% in the test on UACC-257 melanoma and 90% in the test with M14 melanoma.
As for `COc1cc(NCC(=O)Nc2cc(Nc3ccc(C)cc3)ncn2)c(Cl)c(OC)c1Cl`, the growth was 91.7% in the test with NCI-H23 lung; 85.4% with NCI-H226 lung; 84.8% in the test with NCI-H322M lung; 87% with HOP-62 NSCLC; 101% in the test on NCI-H460 lung; 78.7% with HOP-92 NSCLC. Also, the growth is 74.1% with NCI-H522 lung; 80.1% with A549/ATCC NSCLC; 96.7% in the test on 786-0 renal; 85.8% with COLO 205 colon; 102% in the test with DU-145 prostate; 80.6% with K-562 leukemia. Moreover, the growth is 111% with MALME-3M melanoma; 64.2% in the test on MDA-MB-231 breast; 118% in the test with RXF 393 renal; 88.6% in the test with SF-268 CNS; 82.8% in the test with SF-295 CNS; 95.5% with SF-539 CNS. The growth with UACC-257 melanoma was 89%; in the test with M14 melanoma, 88.4%.
For the compound `CCCCc1n(Cc2ccc3ccccc3n2)cc[n+]1Cc1ccc2ccccc2c1`, the growth with NCI-H23 lung was -1.01% (active); with NCI-H226 lung, 14.2%; in the test with NCI-H322M lung it was 30.6%; in the test with HOP-62 NSCLC, 17.4%; in the test with NCI-H460 lung, 7.73% (active); with HOP-92 NSCLC it was -33.9% (active). The growth was -8.22% (active) with NCI-H522 lung; 27% in the test on A549/ATCC NSCLC; 20.4% in the test on 786-0 renal; -74.2% (active) in the test on COLO 205 colon; 25.1% in the test on DU-145 prostate; 6.43% (active) in the test with K-562 leukemia. Also, the growth was -22.2% (active) in the test on MALME-3M melanoma; -29.2% (active) in the test with MDA-MB-231 breast; -14.3% (active) with RXF 393 renal; 19.3% in the test on SF-268 CNS; 0.543% (active) in the test with SF-295 CNS; 14.3% in the test with SF-539 CNS. Moreover, the figures for the growth with UACC-257 melanoma and with M14 melanoma were -32.7% (active) and -16.9% (active), respectively.
As to `CC(=O)Nc1c(C(=O)Nc2ccccc2)sc2nc3c(cc12)C(OC(C)=O)CCC3` (stereo not given), the growth with NCI-H23 lung is 98%; with NCI-H226 lung it was 92.9%; with NCI-H322M lung, 99%; in the test on HOP-62 NSCLC, 97.1%; in the test on NCI-H460 lung, 108%; in the test on HOP-92 NSCLC, 86.9%. Besides, the growth was 74.4% with NCI-H522 lung; 94.2% in the test on A549/ATCC NSCLC; 71.7% with 786-0 renal; 110% in the test with COLO 205 colon; 105% with DU-145 prostate; 72.1% in the test on K-562 leukemia. Besides, the growth was 89.7% in the test with MALME-3M melanoma; 101% with MDA-MB-231 breast; 62.1% with RXF 393 renal; 97.5% with SF-268 CNS; 32.4% with SF-295 CNS; 95.8% with SF-539 CNS. Also, the growth in the test with UACC-257 melanoma was 64.8%; in the test on M14 melanoma it was 90.3%.
On to `c1ccc(-c2n(Cc3ccc4ccccc4n3)cc[n+]2Cc2ccc3ccccc3c2)cc1`, for which the growth in the test with NCI-H23 lung is 2.93% (active); in the test with NCI-H226 lung, 9.5% (active); with NCI-H322M lung, 23.6%; in the test with HOP-62 NSCLC, 16.5%; with NCI-H460 lung it was 6.08% (active); with HOP-92 NSCLC, -32.4% (active). Moreover, the growth was 2.04% (active) in the test on NCI-H522 lung; 45.3% in the test on A549/ATCC NSCLC; 26.2% in the test on 786-0 renal; -77.5% (active) in the test on COLO 205 colon; 28.2% with DU-145 prostate; 5.02% (active) with K-562 leukemia. Besides, the growth in the test with MALME-3M melanoma is -20% (active); in the test with MDA-MB-231 breast, -6.39% (active); with RXF 393 renal, -8.14% (active); with SF-268 CNS it was 20.5%; in the test with SF-295 CNS, -7.2% (active); in the test with SF-539 CNS, 11.5%. Besides, the growth with UACC-257 melanoma is -27.1% (active); with M14 melanoma, -24.8% (active).
As to `N#Cc1c(-c2ccc(Cl)cc2)cc(-c2cc3ccccc3o2)nc1SCC(=O)c1ccc(Cl)cc1`, the growth with NCI-H23 lung was 91.7%; with NCI-H226 lung, 102%; with NCI-H322M lung, 104%; with HOP-62 NSCLC, 91.4%; with NCI-H460 lung it was 107%; with HOP-92 NSCLC, 83.7%. Further, the growth with NCI-H522 lung is 97.5%; in the test with A549/ATCC NSCLC it was 111%; with 786-0 renal, 97.2%; in the test with COLO 205 colon, 106%; in the test on DU-145 prostate it was 121%; in the test on K-562 leukemia it was 118%. Also, the growth with MALME-3M melanoma was 90.6%; with MDA-MB-231 breast, 95.5%; in the test on RXF 393 renal, 116%; with SF-268 CNS it was 99.3%; in the test on SF-295 CNS, 90.1%; with SF-539 CNS, 112%. For the same compound, the figures for the growth in the test on UACC-257 melanoma and in the test with M14 melanoma were 112% and 96.9%, respectively.
On to `C=C1C(=O)O[C@H]2[C@H]1CC/C(COC(=O)c1cccnc1)=C\CC[C@@]1(C)O[C@@H]21`, for which the growth is 79% in the test on NCI-H23 lung; 78.5% in the test on NCI-H226 lung; 104% with NCI-H322M lung; 85.2% with HOP-62 NSCLC; 84.8% in the test with NCI-H460 lung; 49.2% in the test on HOP-92 NSCLC. Besides, the growth in the test with NCI-H522 lung was 28.7%; in the test with A549/ATCC NSCLC, 80.1%; with 786-0 renal, 63.8%; with COLO 205 colon, 52.9%; with DU-145 prostate, 16.4%; in the test on K-562 leukemia it was 16.4%. Also, the growth with MALME-3M melanoma is 66.9%; in the test with MDA-MB-231 breast it was 79.9%; with RXF 393 renal it was 46%; in the test with SF-268 CNS it was 90.7%; in the test on SF-295 CNS, 102%; in the test with SF-539 CNS, 60.2%. The growth with UACC-257 melanoma is 57.8%; with M14 melanoma, 58.3%.
With `Cc1cc2ccccc2c[n+]1CC(=O)c1ccc(-c2ccccc2)cc1`, the growth is 48.6% with NCI-H23 lung; 60.8% with NCI-H226 lung; 78.3% in the test with NCI-H322M lung; 67.1% in the test with HOP-62 NSCLC; 45.9% with NCI-H460 lung; 27.8% in the test with HOP-92 NSCLC. For the same compound, the growth in the test on NCI-H522 lung is 26.8%; with A549/ATCC NSCLC, 53.3%; in the test with 786-0 renal it was 65.9%; in the test with COLO 205 colon, 32.5%; in the test with DU-145 prostate it was 65.8%; with K-562 leukemia, 11%. The growth in the test on MALME-3M melanoma was 71.4%; with MDA-MB-231 breast it was 51.1%; in the test with RXF 393 renal, 62.5%; in the test on SF-268 CNS, 73.4%; in the test on SF-295 CNS, 42.4%; in the test on SF-539 CNS it was 75.5%. Also, the growth in the test on UACC-257 melanoma is 50.3%; in the test on M14 melanoma, 47.3%.
